Laboratory results from PubChem BioAssay AID1835 (Johns Hopkins Ion Channel Center, 2009).
The campaign covered roughly 2,400 compounds. About 750 (31%) were called active.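 How the source made its calls: active means median signal gain over dofetilide-blocked control wells reaching their mean plus 3 SD, so readout 1 at least 0; inactive means the rest.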 The list shows a part of the results.

Target: Voltage-gated inwardly rectifying potassium channel KCNH2 (Homo sapiens) (UniProt Q12809)
Test: hERG protection against dofetilide inhibition, confirmation, cell-based, thallium flux, duplicate retest, dofetilide IC70 (AID 1835)
Conditions: hERG cell line, FluxOR thallium flux, dofetilide-blocked; at 10 µM; stronger effect = higher value

Chain of Voltage-gated inwardly rectifying potassium channel KCNH2 (Homo sapiens) (Q12809 whole entry, looked up): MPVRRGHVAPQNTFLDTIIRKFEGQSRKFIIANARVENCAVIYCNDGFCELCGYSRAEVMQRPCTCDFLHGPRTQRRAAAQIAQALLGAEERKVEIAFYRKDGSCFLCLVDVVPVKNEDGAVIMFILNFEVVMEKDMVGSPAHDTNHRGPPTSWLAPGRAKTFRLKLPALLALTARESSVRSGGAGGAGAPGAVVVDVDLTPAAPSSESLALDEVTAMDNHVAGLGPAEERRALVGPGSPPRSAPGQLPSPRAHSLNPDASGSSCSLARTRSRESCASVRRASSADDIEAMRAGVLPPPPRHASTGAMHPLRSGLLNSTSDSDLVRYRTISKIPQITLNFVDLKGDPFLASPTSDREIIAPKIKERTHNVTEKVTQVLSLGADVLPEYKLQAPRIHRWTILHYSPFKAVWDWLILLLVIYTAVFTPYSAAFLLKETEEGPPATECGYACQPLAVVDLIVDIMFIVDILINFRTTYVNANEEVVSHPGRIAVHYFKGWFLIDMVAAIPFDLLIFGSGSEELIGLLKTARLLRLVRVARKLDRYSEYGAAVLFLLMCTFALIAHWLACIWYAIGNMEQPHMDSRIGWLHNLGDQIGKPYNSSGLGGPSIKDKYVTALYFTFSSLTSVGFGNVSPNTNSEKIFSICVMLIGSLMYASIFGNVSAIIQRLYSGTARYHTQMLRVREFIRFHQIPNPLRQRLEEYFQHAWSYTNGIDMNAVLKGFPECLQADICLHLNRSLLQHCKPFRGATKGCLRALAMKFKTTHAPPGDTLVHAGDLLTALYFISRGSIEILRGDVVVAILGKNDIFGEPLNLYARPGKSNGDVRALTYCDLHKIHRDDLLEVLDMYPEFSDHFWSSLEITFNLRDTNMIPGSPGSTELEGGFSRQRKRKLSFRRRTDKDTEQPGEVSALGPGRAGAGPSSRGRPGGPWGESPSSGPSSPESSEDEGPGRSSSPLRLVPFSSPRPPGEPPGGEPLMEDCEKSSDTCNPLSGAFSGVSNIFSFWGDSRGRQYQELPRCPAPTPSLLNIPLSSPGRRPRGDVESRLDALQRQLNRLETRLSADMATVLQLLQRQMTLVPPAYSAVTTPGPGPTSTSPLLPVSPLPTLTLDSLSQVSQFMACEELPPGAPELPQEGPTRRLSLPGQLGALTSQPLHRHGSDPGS

SMILES	activity increase over dofetilide control, less the hit threshold
O=c1cc(-c2ccccc2)nc2c(-c3ccccc3)c(C(F)(F)F)[nH]n12	56% (active)
CCOc1ccc2nc(/N=C/c3nc(-c4ccccc4)oc3O)sc2c1	4% (active)
CC(Oc1ccccc1F)C(=O)NC1CCS(=O)(=O)C1 (stereo not given)	-9% (inactive)
CC(C)COn1c(=S)[nH]c2ccccc2c1=O	18% (active)
Cc1csc2c(N3CCCCC3)ncnc12	-8% (inactive)
CCNC(=S)N/N=C1\C(=O)c2cccc3cccc1c23	9% (active)
Brc1ccc(Nc2nc(-c3cccnc3)cs2)cc1	-12% (inactive)
O=c1oc2ccccc2c(NC2CCCCC2)c1NS(=O)(=O)c1ccc(Cl)cc1	-6% (inactive)
Cc1ccc(/C=N/Nc2nc(C(C)(C)C)cs2)o1	-17% (inactive)
C/C(=N\O)C1CC(CC(=O)O)C1(C)C (stereo not given)	-13% (inactive)
COCCN1C(=O)c2oc3cc(C)c(C)cc3c(=O)c2C1c1ccc(O)cc1 (stereo not given)	-7% (inactive)
CCc1ccc2c(c1)c(N=NC1=NC(=O)CS1)c(O)n2CC	39% (active)
O=C(CCC(=O)N1CCN(S(=O)(=O)c2ccccc2)CC1)c1cccs1	-14% (inactive)
CCC1(C)Cc2c(sc3nc(SC)[nH]c(=S)c23)CO1 (stereo not given)	87% (active)
NC(=O)[C@@H]1CCCN1Cc1nc(Cc2ccccc2Cl)no1	-15% (inactive)
Cc1ccnc(N2CCC(C(=O)Nc3ccc(Oc4ccccc4)cc3)CC2)n1	-11% (inactive)
CC(=O)Nc1nc2c(F)cccc2s1	-15% (inactive)
CCCCc1c(O)nc(SCC(=O)O)[nH]c1=O	-16% (inactive)
CS(=O)(=O)c1sc(C(=O)NC(=S)Nc2ccc(OC(F)(F)F)cc2)c2c1C=CCC2	11% (active)
CC(C(=O)N1CCN(c2ccc([N+](=O)[O-])cc2)CC1)N1C(=O)C2CC=CCC2C1=O (stereo not given)	-9% (inactive)
COC(=O)c1cc2sc(Cl)cc2n1CC(=O)NCC1CCCO1 (stereo not given)	-8% (inactive)
O=c1c2cc(Br)ccc2nc(-c2ccccc2)n1O	45% (active)
Oc1c(Br)cc(Br)cc1C=Nc1ccc2[nH]ncc2c1	-2% (inactive)
Nc1nc(Br)c2c(F)cccc2c1-c1ccc(Cl)cc1	-6% (inactive)
N#C/C(=N/Nc1ccc([N+](=O)[O-])cc1)C(=N)N1CCCCC1	-20% (inactive)
O=C(NCCc1nnc2ccc(NCc3ccc(Cl)cc3)nn12)c1ccccc1	-11% (inactive)
Cc1cc(F)c(F)c(C(=O)N2CCOCC2)c1	-17% (inactive)

SMILES	activity increase over dofetilide control, less the hit threshold
Cc1ccccc1NC(=S)NC(=O)c1cc(-c2ccccc2)nc2ccccc12	27% (active)
COc1ccc(NC(=O)CNC(=O)c2cccs2)cc1Cl	-8% (inactive)
COc1ccc(-c2csc(NC(=S)NC(=O)c3ccco3)n2)cc1Br	-17% (inactive)
COc1ccccc1NC(=O)C1CCCN1C(=O)NCc1ccccc1 (stereo not given)	-21% (inactive)
N#Cc1ccc(-c2ccc(OCC(=O)Nc3cccnc3)cc2)cc1	-10% (inactive)
CCn1c(=S)[nH]c2c(c1=O)C(C)(C)Cc1ccccc1-2	26% (active)
CC1CC(C)CN(CCCNC(=O)Cc2c(C(=O)O)[nH]c3ccccc23)C1 (stereo not given)	-14% (inactive)
CCN(CCCn1c(=S)[nH]c2ncccc2c1=O)c1ccccc1	-2% (inactive)
Cc1cc(SC#N)cc(C)c1NC(=O)CCl	-1% (inactive)
CC(C)CN1C(=O)/C(=C/c2ccco2)NC1=S	-26% (inactive)
O=C(Nc1ccccc1C(=O)O)c1cccc(NC(=O)c2ccccc2Br)c1	-5% (inactive)
O=C(NCc1ccc(Cl)cc1)C1CCN(S(=O)(=O)c2cccc3nonc23)CC1	-5% (inactive)
Cc1nc2scc(C)n2c(=O)c1S(=O)(=O)Nc1ccc(N2CCOCC2)cc1	-7% (inactive)
N#Cc1cccc(NC(=O)c2nc(-c3ccccc3)n(-c3ccccc3)n2)c1	-18% (inactive)
CN1C(=O)NC(c2cccc([N+](=O)[O-])c2)C2=C1CC(C)(C)CC2=O (stereo not given)	-14% (inactive)
CCC(=O)Nc1cc(-c2nnc(OC)c3ccccc23)ccc1N1CCOCC1	-1% (inactive)
O=[N+]([O-])c1ccc(Nc2ccccc2F)nc1	-3% (inactive)
COc1cc(C(=S)N2CCOCC2)ccc1OC(=O)c1ccc([N+](=O)[O-])cc1[N+](=O)[O-]	-22% (inactive)
COC(=O)c1ccc(CSc2ncnc3sc(C)c(C)c23)o1	7% (active)
O=C(CNC(=S)NC(=O)c1ccc(Br)o1)c1ccccc1	-3% (inactive)
CCOC(=O)C1CCCN(C(=O)CN2C(=O)c3ccccc3C2=O)C1 (stereo not given)	-20% (inactive)
Cc1ccc(CNC(=O)CN(C(=O)C2(C)CC(=O)N=C3C=CC=CN32)c2ccccc2F)cc1 (stereo not given)	-8% (inactive)
Cc1ccc(-n2nc3ccc(N)cc3n2)c(C)c1	-28% (inactive)
CCn1c(SCC(N)=O)nc2sc3c(c2c1=O)CCCC3	3% (active)
Cc1ccc2nc(-c3ccccn3)cc(C(=O)NC3CCN(C)CC3)c2c1	-19% (inactive)
CCCCCCCC/C=C\CCCCCCCC(=O)O	22% (active)
O=C(NC(=S)N1CCc2ccccc21)c1ccco1	-11% (inactive)

SMILES	activity increase over dofetilide control, less the hit threshold
COc1ccc(-c2nc(-c3ccccn3)ncc2S(C)(=O)=O)cc1	-15% (inactive)
Cc1ccccc1NC(=O)CC1S/C(=N/c2nccs2)N(C)C1=O (stereo not given)	0% (inactive)
O=C(Cn1c(=O)oc2ccccc21)Nc1ccc(F)c(F)c1	-29% (inactive)
COc1cc(OC)cc(C(=O)NNC(=O)C(=O)Nc2cc(OC)c(Cl)cc2OC)c1	68% (active)
CN(C)CCCN=C(NO)c1ccc(Cl)cc1Cl	4% (active)
Cc1ccc(N=Cc2cc(Br)cc(Cl)c2O)cc1	-10% (inactive)
Cc1cccc(-n2c(=S)[nH]c3sc4c(c3c2=O)CCc2ccccc2-4)c1	-6% (inactive)
CCOC(=O)c1c(C=O)c(C)n(Cc2ccccc2)c1C	-5% (inactive)
Cc1cccc2nc(-c3cccnc3)c(NCCC(C)C)n12	-70% (inactive)
CCOc1ccc(/C=C2/SC(=O)NC2=S)cc1	92% (active)
COc1ccccc1C(=O)NCc1ccc2c(c1)OCO2	-10% (inactive)
CCCNS(=O)(=O)c1ccc(OCC(=O)Nc2ccc3c(c2)OCCO3)cc1	-10% (inactive)
CCOC(=O)N1CCC(N2C(=O)c3ccccc3C2Nc2cccnc2)CC1 (stereo not given)	11% (active)
Cc1ccc(NC(=O)c2c([N+](=O)[O-])c(C(C)(C)C)nn2C)cc1	-1% (inactive)
O=C(COc1ccc2c3c(c(=O)oc2c1)CCC3)N[C@@H](Cc1ccccc1)C(=O)O	9% (active)
CN(C)c1ccc(NC(=O)CCCc2ccccc2)cc1	-19% (inactive)
O=C(CCN1C(=O)/C(=C/c2cccs2)SC1=S)Nc1cccc(C(=O)O)c1	-13% (inactive)
O=C(NC(=S)N1CCc2ccccc21)c1ccccc1Cl	53% (active)
CCc1nc2sc3c(c2c(=S)[nH]1)CC(C)(C)OC3	-8% (inactive)
COc1ccc(NC(=S)Nc2ccccn2)cc1	-11% (inactive)
Cc1ccc(CNS(=O)(=O)c2cc3c4c(c2)CCN4C(=O)CC3)cc1	-9% (inactive)
COc1ccc(CCNC(=O)Cn2c(=O)n(-c3ccc(F)cc3)c(=O)c3sccc32)cc1OC	-10% (inactive)
Cc1ccc(Cc2c[nH]c(=S)s2)cc1	44% (active)
Cc1ccc(/C=C(\NC(=O)c2ccccc2)C(=O)N2CCCCC2)cc1	-26% (inactive)
CC(=O)Nc1ccccc1NC(=O)C/C(C)=N/NC(=O)c1ccc([N+](=O)[O-])c(Cl)c1	-13% (inactive)
C=CCn1c(SCC(=O)NCC2CCCO2)nnc1-c1ccccc1 (stereo not given)	-1% (inactive)
O=C(Nc1ncc(Cc2ccc(C(F)(F)F)cc2)s1)c1ccc(-c2cccc([N+](=O)[O-])c2)o1	-14% (inactive)

SMILES	activity increase over dofetilide control, less the hit threshold
c1cnc2c(Oc3ncnc4sccc34)cccc2c1	-11% (inactive)
Cc1ccc(N=C2NC(=O)/C(=C/c3cccs3)S2)cc1C	0% (inactive)
COc1ccc(Cl)cc1C(=O)NNC(=S)NC(=O)/C=C/c1ccco1	-4% (inactive)
Oc1ccc(Cl)cc1C1=NNC(c2cccs2)C1 (stereo not given)	10% (active)
CCCCNC(=O)c1onc(CSc2nc3ccccc3[nH]2)c1C(=O)NCCCC	-12% (inactive)
Oc1ccc(N=Nc2ccccc2-c2nn[nH]n2)c(O)c1	6% (active)
COc1ccc(Cl)cc1N(C)C(=O)CCNC(=O)Cn1cnc2ccccc2c1=O	-11% (inactive)
CSc1cccc(NC(=O)CN2C(=O)c3ccccc3S2(=O)=O)c1	-19% (inactive)
CCc1noc(C)c1C(=O)N1CCCC(N2CCN(c3ccccc3F)CC2)C1 (stereo not given)	-1% (inactive)
CC(/C=C1\SC(=S)N(c2ccc(C(=O)O)cc2)C1=O)=C\c1ccccc1	-15% (inactive)
CC1CCCCC1n1c(=S)[nH]c2ccccc2c1=O (stereo not given)	1% (active)
CC(C)C1Cc2c(sc3[nH]c(=S)n(Cc4ccccc4)c(=O)c23)CO1 (stereo not given)	16% (active)
COc1ccccc1CNC(=O)CCCC(=O)n1ncc2cc(C)ccc21	-12% (inactive)
O=C(COc1ccccc1)NC(=S)Nc1ccc2c(c1)Cc1ccccc1-2	-9% (inactive)
O=C(NC(=S)N1CCCc2ccccc21)c1ccc([N+](=O)[O-])cc1	11% (active)
Cc1ccc(OC(=O)c2ccc(Br)o2)cc1	37% (active)
CCOC(=O)c1c(NC(=O)CN2CCN(C(=O)c3ccco3)CC2)sc2c1CCCC2	7% (active)
COc1ccc(NC(=O)c2ccccc2SC)cc1OC	-18% (inactive)
COc1cccc(OCC(=O)NNC(=O)C(=O)Nc2ccc(OC)cc2OC)c1	39% (active)
CC1Cc2ccccc2N1C(=S)NC(=O)c1cccc(Br)c1 (stereo not given)	77% (active)
CC1CCN(c2ccc3c(c2)S(=O)(=O)c2ccccc2C3=O)CC1	-27% (inactive)
O=C(NCc1cccnc1)Nc1ccc2c(c1)OCO2	-19% (inactive)
CCNC(=S)Nc1nc2c(cc1C(=O)OCC)CCCC2	2% (active)
O=C(COc1ccccc1)Nc1ccc(F)cc1	-27% (inactive)
